Tau fibril FP – tau fibrillization inhibition (FP). K18 P301L tau heparin fibrillization, Alexa594 FP, 6 h. P10636. AID 1468. 280,000 compounds, 0.39% hits. Potency, µM (highest dose often 57.7 µM), most hits filed as inhibitors; further: nearly all actives have a fitted effect of over 55% in size
Target sequence (P10636 561-689 P618L limits assumed): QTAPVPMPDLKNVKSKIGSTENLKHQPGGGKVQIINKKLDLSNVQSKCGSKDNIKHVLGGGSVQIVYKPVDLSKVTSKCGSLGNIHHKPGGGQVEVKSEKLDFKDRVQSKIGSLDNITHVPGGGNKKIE
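Human K18 P301L fragment (15 uM unlabeled plus 0.24 uM Alexa 594-labeled) in 100 mM sodium acetate pH 7 with compound, aggregation induced by 20 uM heparin for 6 hr at 37 C. ThT (30 uM) added for 1 hr, then Alexa 594 FP read.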
Tau fluor cs – counter-screen for tau fibril formation inhibitors; tau K18 P301L Alexa594 fluorescence, heparin fibrillization; Potency, µM (titrated, usually from 57.7 µM); 280,000 compounds, 0.93% hits; AID 1463; further: nearly all actives have a fitted effect of over 55% in size
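Human K18 P301L tau (15 uM unlabeled plus 0.24 uM Alexa 594-labeled, final) in 100 mM sodium acetate pH 7 was mixed with compound and 20 uM heparin and incubated 6 hr at 37 C.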
Sfp inh – inhibitors of Bacillus subtilis Sfp phosphopantetheinyl transferase; Q9F4F7; Biochemical Sfp PPTase activity, qHTS; Potency, µM, hits mostly inhibitors; 310,000 compounds, 3.5% hits;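 further: the enzyme is Sfp with the accession as filed and its product quenches rhodamine fluorescence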
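After 15 min at room temperature with compound, 15 nM Sfp received 5 uM rhodamine-CoA plus 12.5 uM BHQ-2-ybbR (50 mM Hepes pH 7.6, 10 mM MgCl2). Rate came from the fluorescence difference over 30 min, ex 525/em 598 nm.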
Tau fibril ThT – tau fibrillization inhibition (ThT binding); P10636; recombinant tau K18 P301L (four-repeat tau fragment), heparin-induced fibrillization, ThT fluorescence; Potency, µM (highest dose often 57.4 µM), usual class: inhibitors; 270,000 compounds, 2.1% hits; AID 1460; further: nearly all actives have a fitted effect of over 55% in size
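Heparin-induced (20 uM) aggregation of recombinant human K18 P301L tau, 15 uM unlabeled with 0.24 uM labeled, pH 7 acetate buffer, 6 hr at 37 C with compound. Fibrils quantified by 30 uM ThT fluorescence after 1 hr ambient incubation.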
FBPA coupling cs – coupling enzyme interference in Giardia aldolase counter-screen | coupling enzyme system counterscreen, AmpLite Red fluorescence | activity change, negative = inhibition, % at 58.2 µM, hits read low | 290,000 compounds, 0.67% hits | AID 2472; in the data active means activity change below about -30%
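Counterscreen of the coupled detection system alone, without aldolase: glyceraldehyde-3-phosphate coupling enzymes plus AmpLite Red readout. Compounds at 57.5 uM final, 10 min RT preincubation, 20 min RT reaction, fluorescence 525/598 nm.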
A number is an active result; - = inactive; ? = inconclusive; . = not tested or not shown; [ ] = another dose, or the depositor's remark. Hits are enriched below; roughly 5.2% of the tested compounds scored in any of these assays. Unless noted, the call rests on the fitted dose curve; in most records, active means well fitted curve in the direction sought with a large enough effect; inconclusive means small, poorly fitted or top-dose-only effect, or another doubt; inactive means no such curve, though single readings can be large; an effect the other way counts as inactive or inconclusive.

SMILES	Tau fibril FP	Tau fluor cs	Sfp inh	Tau fibril ThT	FBPA coupling cs
O=C(O)CCS(=O)(=O)c1cccc2cccnc12	-	-	-	-	-
COC(=O)c1cc(-c2ccccc2)sc1N	-	?	40µM	?	-
S=c1[nH]nc(NCCCN2CCOCC2)s1	?	-	35µM	?	-
CC(=O)NCCNc1cc(-c2ccccc2CN(C)C)ncn1	.	.	-	.	-
COC(=O)CN1C(=O)N/C(=C/c2ccc(C)o2)C1=O	?	-	22µM	?	-
CNS(=O)(=O)c1ccc2nc(NC(=O)c3ccc(N4C(=O)CCC4=O)cc3)sc2c1	-	-	14µM	-	-
COc1ccc(NC(=S)N/C(=N/S(=O)(=O)c2ccc(C)cc2)c2ccccc2)cc1	-	-	50µM	-	-
Cc1cc(Nc2ccccc2)nn1C(=O)c1ccc(Br)cc1	-	7.9µM[quencher]	-	-	-
CCOC(=O)CCCc1c[nH]c2ccccc12	-	-	-	-	-
COc1ccc(C(=O)Nc2cc(C(=O)c3ccccc3)c(C)oc2=O)cc1	?	-	10µM	?	-
Cc1ccc(C)c(-n2c3nc(=O)[nH]c(=O)c-3cc3cc([N+](=O)[O-])ccc32)c1	-	-	50µM	-	-47
COc1ccc(-c2cc(C3C4C=CCC(C)C4C(=O)N3Cc3ccccc3)ccc2F)cc1 (stereo not drawn)	.	.	-	.	-
N#C/C(=N\Nc1ccccc1Cl)C(=O)c1ccccc1	?	-	-	20µM	-
CCOC(=O)N1CCN(Cc2nc3cc([N+](=O)[O-])ccc3n2C(C)C)CC1	-	-	.	-	.
CCCCOC(=O)c1ccc(NC(=O)c2cc3c(=O)n4cccc(C)c4nc3n2C)cc1	-	-	.	-	.
Cc1cccc(N2CCN(C(=O)c3c(C)oc4ncnc(N5CCOCC5)c34)CC2)c1C	-	-	.	-	.
O=C(O)/C=C/C(=O)Nc1ccccc1SC(F)(F)F	-	-	12.6µM	-	-
CCOC(=O)C1CCCN(C(=O)c2ccc(NC(=O)c3nsc4ccccc34)cc2)C1 (stereo not drawn)	-	-	.	-	.
C/C=C\C=C/C(=O)Nc1cccc(C2=NOC3(C2)C[C@@H](C(N)=O)N(C(=O)C2(C)CC2)C3)c1 (stereo partly drawn)	-	-	20µM	-	-
COCC(=O)N1CCC2(CCCN(c3ccccn3)C2)CC1	.	.	-	.	-
Cc1cccc2nc(COc3ccc(-c4ccccc4)cc3)cn12	-	-	45µM	?	-
CCOC(=O)c1c(C)n(-c2ccc(OC)cc2)c2ccc(OC(=O)COc3ccccc3)cc12	-	-	.	-	.
CCOC(=O)c1cc2c(C)n(-c3ccc(OCC)cc3)c(C)c2ccc1=O	-	-	79µM	?	-
COc1cccc(NC(=O)NNS(=O)(=O)c2ccc(OC)cc2OC)c1	.	.	-	.	-
COc1cccc2sc(NC(=O)c3ccc(S(=O)(=O)N4CCC(C)CC4)cc3)nc12	?	-	.	-	.
SMILES	Tau fibril FP	Tau fluor cs	Sfp inh	Tau fibril ThT	FBPA coupling cs
COc1cc(/C=C2\SC(=S)N(NS(=O)(=O)c3ccccc3)C2=O)ccc1O	-	-	-	14.1µM	-
CN=C(NC#N)NCCSC[C@H]1N=CN=C1C	.	.	-	.	-
Cc1oc(=O)c(NC(=O)c2ccccc2)cc1C(N)=O	-	-	-	-	-
O=[N+]([O-])c1cccc(-c2ccc(C(=S)N3CCOCC3)o2)c1	-	-	20µM	-	-
COc1ccc(/C=C\c2onc(C)c2S(=O)(=O)N2CCC(C(=O)Nc3ccc(F)cc3F)CC2)cc1	?	-	.	-	.
Cc1ccc(Cl)cc1NC(=O)C(=O)NCC(c1cccnc1)N1CCc2ccccc21 (stereo not drawn)	?	?	.	-	.
O=C(/C=C/c1ccco1)NC(=S)Nc1ccccc1	.	.	-	.	-
O=c1cc(CSc2ccc(Cl)cc2)[nH]c2[nH]n(-c3ccccc3)c(=O)c12	-	-	-	?	-
O=S(=O)(c1ccc(NC(=S)N/N=C/c2ccc(O)c(O)c2)cc1)N1CCOCC1	-	?	-	?	-
Cc1ccc(C)n1-c1ccccc1N	-	-	-	-	-56
Cc1ccc(-n2nc(C)c3c2OC(N)=C(C#N)C3c2ccoc2)cc1 (stereo not drawn)	?	?	?	13µM	-
Cc1nnc(NN)n(N)c1=O	?	-	10µM	?	-
Cc1ccc(C)c(S(=O)(=O)N2CCN(CC(=O)N3CCc4ccccc4C3)CC2)c1	-	-	56µM	-	-
CCOC(=O)C1=C(O)/C(=C\c2ccc(CNS(=O)(=O)c3ccc(Br)cc3)o2)N=C1C	-	-	?	?	-
CCOC(=O)C1=C[C@@]2(CC)CCCN3CCc4c(n1c1ccccc41)C32 (stereo partly drawn)	-	-	-	-	-
CCOc1cccc2cc(-c3nnc(Nc4ccc(F)c(Cl)c4)s3)c(=O)oc12	-	-	.	-	.
Cc1c(/C=N/NC(=O)CNc2ccccc2)c2ccccn2c1C(=O)c1ccncc1	?	?	-	14µM	-
CCCCOC(=O)c1ccc(-n2nnc3c(sc4nc(C)cc(C)c43)c2=O)cc1	-	-	.	-	.
Cc1cc(/C=N/n2cnnc2)c(C)n1-c1ccc(Cl)cc1	?	-	-	-	-
COCCNC(=S)Nc1ccc2nc(N3CCN(C)CC3)cc(C)c2c1	.	.	-	.	-
Cc1ccc(C(=O)C2=C(O)C(=O)N(Cc3ccco3)C2c2cccc(Br)c2)o1 (stereo not drawn)	.	.	56µM	.	-
O=C(c1ccccc1)N1CCC(=O)N1c1ccccc1	-	-	-	-	-
C(=N\N=C\c1ccccn1)/c1ccccn1	.	.	-	.	-
O=C(O)CNc1ccccc1C(=O)O	-	-	-	-	-
COc1cc2ccccc2cc1C(=O)N1CCN(c2nc3ccc(F)cc3s2)CC1	-	-	.	?	.
CS(=O)(=O)N1CCN(c2ccc(NC(=O)C(c3ccccc3)c3ccccc3)cc2)CC1	-	?	-	-	-
O=C(CNc1cccc2ccccc12)N/N=C/c1ccc[nH]1	-	-	-	?	-
Cc1nnc(N/N=C/c2ccc(Br)cc2)n1N	.	.	?	.	-
COc1cccc(C(=O)Oc2ccc(/C=N/NC(=O)c3ccncc3)cc2OC)c1	.	.	-	.	-
CC(=O)c1c(C)c(C)c2n1CCn1c(C)ccc1-2	-	?	-	16µM	-
